Assay results as given in PubChem BioAssay (EPA / NIEHS).
Calls of active or inactive are those of the source. How the source made its calls: active means hit-call score of the fitted dose curve at least 0.9, where 1 is the maximum; inactive means score below 0.9.

assay: ATG_GLI_CIS: Attagene CIS-FACTORIAL HepG2 Assay for human Zinc Finger Protein GLI1 (AID 2282945); conditions: HepG2, Attagene cis-factorial reporter mRNA, GLI element; actives raise or lower the signal
In short: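 HepG2 cells transiently transfected with cis-promoter multiplexed reporter units report endogenous transcription factor activity. After 24 h chemical exposure, reporter mRNA was quantified by RT-PCR, 6-FAM labelling, HpaI digestion and capillary electrophoresis, with bidirectional fitting against DMSO.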

SMILES	AC50	outcome
COc1cc(-c2nc(NC(=O)c3cc4cc(C)cc(C)c4n3CC(=O)O)sc2CCC2CCCCC2)c(OC)cc1Cl	100 µM (active)	–
CCCCCCCCCCCC(=O)OC	–	inactive
COCCOCCOC	–	inactive
CCCCCCCCCCO	–	inactive
CCOC(=O)C(C)(C)Oc1ccc(Cl)cc1	–	inactive
CC(CO)OC(C)CO (centres undefined) (tested in a mixture with another compound)	–	inactive
CCc1c(C(=O)NN2CCCCC2)nn(-c2ccc(Cl)cc2Cl)c1-c1ccc(Br)cc1	–	inactive
CNC(=O)[C@H]1O[C@@H](n2cnc3c(NCc4cc(Cl)ccc4OCc4cc(C)no4)ncnc32)[C@H](O)[C@@H]1N	–	inactive
C[Si]1(C)O[Si](C)(C)O[Si](C)(C)O[Si](C)(C)O1	–	inactive
CCCCc1ccc2c(n1)[C@@H](c1ccc(OC)cc1C[C@H](C)C(=O)O)[C@H](C(=O)O)[C@H]2c1ccc2c(c1)OCO2	–	inactive
O=C(O)CCCCC(=O)O	–	inactive
CCCCN(CCCC)CCCC	–	inactive
CN[C@H]1CC[C@@H](c2ccc(Cl)c(Cl)c2)c2ccc(S(N)(=O)=O)cc21	–	inactive
Cc1cc(=O)[nH]c(=S)[nH]1	–	inactive
Cc1nc(-c2ccc3c(c2)CCN(CCC2CCC(NC(=O)/C=C/c4ccc(F)cc4)CC2)CC3)no1 (centres undefined)	–	inactive
Cc1ccc(Cl)cc1	–	inactive
NC(=O)Cn1c(=O)cc(CCN2CCN(c3nccc4sccc34)CC2)c2ccc(F)cc21	–	inactive
Cc1ccccc1Cl	–	inactive
COc1cc(/C=C/C(=O)CC(=O)/C=C/c2ccc(O)c(OC)c2)ccc1O	53.9 µM (active)	–
